CYP2C9 inhib – human CYP2C9 inhibition | P11712 | CYP2C9 Supersomes, luciferin-H conversion, luminescence | inhibition, % at 5 µM | 20% of 96,000 active;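 active = blocking of liver enzyme CYP2C9 beyond about 50% at 5 µM, limit read from the data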
CYP2C9 act – CYP2C9 (human) activation | P11712 | recombinant CYP2C9, luciferin-H conversion, luminescence; stronger effect = higher value; factor 1 = untreated enzyme, 0 = blocked | activation factor at 5 µM | 1.4% of 96,000 active;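 active = activation factor of 2 or more for CYP2C9 at a 5 µM dose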;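 also: 0 = sulfaphenazole-blocked wells and 1 = vehicle-only wells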
CYP2C19 activ – increases human CYP2C19 enzyme activity; P33261; recombinant CYP2C19, luciferin-H EGE luminescence; stronger effect = higher value; 0 = fully inhibited enzyme, 1 = untreated enzyme; activation factor at 5 µM; 96,000 tested, under 10 active; AID 1025;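 active = activation factor of at least 2 at 5 µM in the primary screen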;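 also: 0 = wells with 2.5 mM tranylcypromine and 1 = vehicle-only wells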
Target sequence (P33261 whole entry, looked up): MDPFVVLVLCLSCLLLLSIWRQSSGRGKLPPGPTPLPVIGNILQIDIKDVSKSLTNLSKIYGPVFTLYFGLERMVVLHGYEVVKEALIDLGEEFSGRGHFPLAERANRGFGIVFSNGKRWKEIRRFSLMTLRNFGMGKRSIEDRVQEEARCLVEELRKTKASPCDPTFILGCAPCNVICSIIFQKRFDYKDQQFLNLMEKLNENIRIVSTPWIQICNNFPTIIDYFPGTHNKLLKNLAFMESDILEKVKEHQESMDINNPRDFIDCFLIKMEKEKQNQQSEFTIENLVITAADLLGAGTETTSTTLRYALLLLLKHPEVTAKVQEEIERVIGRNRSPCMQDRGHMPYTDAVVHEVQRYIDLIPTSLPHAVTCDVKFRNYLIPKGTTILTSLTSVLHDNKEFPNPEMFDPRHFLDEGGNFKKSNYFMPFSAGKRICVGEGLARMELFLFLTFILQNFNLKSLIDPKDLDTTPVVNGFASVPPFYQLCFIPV
CYP2C19 inh – inhibitors of human CYP2C19; 21% of 96,000 active; AID 778; inhibition, % at 5 µM; CYP2C19 Supersomes, luciferin-H EGE luminescence, 30 min;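 active = CYP2C19 inhibition above a set limit at 5 µM in the primary screen, cut at about 50% in these data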;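 also: plate controls were negative control wells for no effect and 2.5 mM tranylcypromine positive control for full effect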
EphB4 ephrin blk – EphB4-ephrin-B2 interaction antagonism | AID 720 | 0.15% of 97,000 active | EphB4 LBD / TNYL-RAW-Alexa532 peptide, fluorescence polarization | inhibition, % at 7 µM;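 active = inhibition above the screen-wide mean inhibition plus 3 SD, cut at about 15% in these data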;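 also: 0% = DMSO wells and 100% = excess unlabeled TNYL-RAW peptide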
* = called active by the depositor; x = not tested or not shown. A selection: hits, their analogues and other compounds. The true share with any hit is near 27%.

SMILES	CYP2C9 inhib	CYP2C9 act	CYP2C19 activ	CYP2C19 inh	EphB4 ephrin blk
CC1(Cc2ccc3c(c2)OCO3)NC(=O)NC1=O (stereo not given)	-24	1.2	1	-4	-7
Cn1c(=O)[nH]c(=O)c2c1nc(NCCCO)n2Cc1ccc(F)cc1	8	0.9	0.9	10	-2
Cc1ccc2c(c1)nnn2C1CCN(S(=O)(=O)c2ccc(C(=O)N(C)C3CCCCC3)cc2)CC1	-5	1	1	-1	x
COC(=O)c1sc(NC(=O)C2CCCCC2C(=O)O)c(C(=O)OC)c1C (stereo not given)	93*	0.1	1.1	-5	x
COc1ccc(OC)c(S(=O)(=O)Nc2cc(Cl)cc(Cl)c2)c1	x	x	x	x	0
COc1cccc(Cn2nnc(C(=O)NCc3ccc(F)cc3)c2N)c1	-1	1	1.1	-9	-5
O=C(CN1CCN(c2ccccn2)CC1)N1c2ccccc2Sc2ccc(C(F)(F)F)cc21	44	0.6	0.3	73*	4
COC(=O)C1=C(C)N(C)C(C)=C(C(=O)OC)C1c1ccsc1	91*	0.1	0.3	68*	-7
COC(=O)c1cn(C(=O)c2ccccc2F)nc1N	12	0.9	0.5	46	2
O=c1c([N+](=O)[O-])c(N2CCCCCC2)c2ccccc2n1-c1ccccc1	7	0.9	1	0	-5
O=C(CCC(=O)N1CCN(C2CCCCC2)CC1)Nc1nnc(C(F)(F)F)s1	38	0.6	0.9	8	-1
O=S(=O)(NCc1ccco1)c1cccc(S(=O)(=O)N2CCOCC2)c1	-5	1.1	0.5	50*	-10
O=C(C(Sc1ccccc1)c1ccccc1)N1CCN(c2ccccc2F)CC1 (stereo not given)	76*	0.2	0.1	86*	0
Cc1ccc(N2C(=O)C(Cl)=C(NCCO)C2=O)c(C)c1	-14	1.1	0.6	42	-12
O=C(NCC1CCCO1)C1C2C=CC3(CN(Cc4cccs4)C(=O)C13)O2 (stereo not given)	17	0.8	1	3	6
Cc1cccc(Oc2sc(C(=O)c3ccccc3)c(N)c2C#N)c1C	27	0.7	0.5	47	5
COC(=O)c1ccc(CSc2nnc3n(Cc4ccccc4OC)c(=O)c4ccccc4n23)o1	74*	0.3	0.3	72*	x
C=CCn1c(SCc2ccccc2)nc2scc(-c3ccc(C)o3)c2c1=O	27	0.7	0.9	12	3
CCS(=O)(=O)N1Cc2ccccc2CC1C(=O)NCC12CC3CC(CC(C3)C1)C2 (stereo not given)	68*	0.3	0.1	92*	0
O=C(COC(=O)C1=COCCO1)Nc1ccc(Oc2ccccc2)cc1	90*	0.1	0.2	82*	1
Clc1cccc(-c2nn3c(Cn4cnc5ccccc54)nnc3s2)c1	28	0.7	0.9	14	-5
COc1ccccc1NC(=O)Cc1noc(CSc2cc(C)c3ccccc3n2)n1	40	0.6	0.1	93*	10
CN(C)c1nc(N)nc(Cn2ccnc2)n1	-6	1.1	0.5	54*	6
O=C(NCCCO)NC12CC3CC(CC(C3)C1)C2	-9	1.1	1.1	-15	-6
O=C(Nc1ccc(Cl)cc1F)c1ccc(COc2c(F)c(F)c(F)c(F)c2F)o1	5	0.9	1	-3	8
SMILES	CYP2C9 inhib	CYP2C9 act	CYP2C19 activ	CYP2C19 inh	EphB4 ephrin blk
COc1cc(C)c(Cl)cc1S(=O)(=O)NCCCN1CCOCC1	-32	1.3	0.3	66*	0
COc1ccccc1S(=O)(=O)Cc1ccc(C(=O)N2CCCC2)o1	-16	1.2	0.9	6	-1
CN(C(=O)c1ccco1)c1nc(CC(=O)Nc2ccccc2)cs1	x	x	x	x	7
Cc1c(NC(=O)C2CCCN2S(=O)(=O)c2ccccc2)c(=O)n(-c2ccccc2)n1C (stereo not given)	-5	1	0.9	5	-14
CCN1CCN(CCCNC(=O)c2cc3cc4ccc(OC)cc4nc3o2)CC1	10	0.9	1.1	-12	7
Cc1ccc(S(=O)(=O)/N=C(\Sc2ccccc2)c2ccccc2)cc1	62*	0.4	0.7	34	-1
CN1CCN(Cn2cc(/C=C/C(=O)c3ccccc3)c3ccccc32)CC1	96*	0	0.2	81*	-3
CCc1ccccc1NC(=O)CSc1nc2c(c(-c3ccco3)c1C#N)CCCC2	34	0.7	0.1	88*	0
COc1cccc(C(=O)CN2C(=O)C(C)(C)Oc3ccc(C(=O)N4CCCCCC4)cc32)c1	67*	0.3	0.8	18	x
CC(=O)c1nn(-c2cccc(Br)c2)cc1C(=O)c1ccc(Br)cc1	-140	2.4*	1.2	-17	-3
C=CCNC(=O)C1CCCN(S(C)(=O)=O)C1 (stereo not given)	-4	1	1	5	-5
CCOC(=O)c1cc2sc(C)cc2n1C(C)C(=O)OCC (stereo not given)	54*	0.5	0	95*	6
COc1ccc(CNC(=O)c2cccc3c2C(=O)N(Cc2cccnc2)C3)cc1	76*	0.2	0.5	55*	x
CCc1ccccc1NC(=O)CN1C(=O)C2CCCN2c2ncc(Cl)cc21 (stereo not given)	54*	0.5	0.4	55*	0
O=C(CN(c1ccc(Cl)c(Cl)c1)S(=O)(=O)c1ccccc1)N1CCc2ccccc2C1	50*	0.5	0.1	89*	-7
Cc1cc(Nc2ccc(Cl)cc2)n(-c2cccc(Cl)c2)n1	98*	0	0	99*	5
Cc1ccc(S(=O)(=O)N(C)CCCC(=O)n2nc(C)cc2C)cc1	-89	1.9	0.1	89*	5
CCN(CCCNC(=O)c1cn(CC)c2ccc(S(=O)(=O)N(C)C)cc2c1=O)c1cccc(C)c1	77*	0.2	0.6	42	-6
COc1ccc(-c2nnc(SCc3cccc(C)c3)n2N)cc1	-14	1.1	0.5	52*	7
Cc1cccc(Cn2c(N(C)CCO)nc3c2c(=O)[nH]c(=O)n3C)c1	-3	1	1	4	-2
CSc1nc2cc3c(cc2n1C(=O)c1ccc(C)cc1)OCCO3	15	0.9	1	-3	8
COC(=O)C1=C(N)Oc2cc(C)n(Cc3cccnc3)c(=O)c2C1c1cc(OC)ccc1OC (stereo not given)	23	0.8	0.6	36	8
COC(=O)c1cc(=O)n(Cc2ccc3c(c2)OCO3)c(=Nc2ccc(F)c(Cl)c2)s1	57*	0.4	0.9	11	1
Cc1cc(S(=O)(=O)Nc2cccc(O)c2)c(C)s1	30	0.7	0.1	92*	-4
CCCn1c(SCC(=O)Nc2nonc2C)nnc1-c1ccoc1C	-1	1	0.5	54*	-10
SMILES	CYP2C9 inhib	CYP2C9 act	CYP2C19 activ	CYP2C19 inh	EphB4 ephrin blk
Cc1ccc(S(=O)(=O)NC(=O)N2CCC(C)CC2)cc1	10	0.9	0.9	6	2
CCCCOc1ccc(Cl)cc1CSc1nnc(CC)n1N	64*	0.4	0.5	54*	-5
CCCCC12CN3CC(C)(CN(C1)C31C(=O)N(C)c3ccc(C)cc31)C2=O (stereo not given)	x	x	x	x	13
Cc1ccc(CCNC(=O)C2CCCN(S(=O)(=O)c3c(C)noc3/C=C/N(C)C)C2)cc1 (stereo not given)	69*	0.3	0.6	39	-3
Cc1ccc(-c2nc3ccsc3c(=O)o2)cc1	31	0.7	0.8	23	-2
Cc1ccc(NC(=O)CSC2=C(C#N)C(c3ccco3)C3=C(CC(C)(C)CC3=O)N2)cc1 (stereo not given)	96*	0	0.1	93*	-6
COc1ccc(OC)c(CCNC(=O)Cn2sc3nc(C)cc(C)c3c2=O)c1	65*	0.4	0.8	22	-1
CCCn1c(CNc2ccccc2O)nc2ccccc21	28	0.7	0.5	51*	3
CC(Sc1nnc2ccccn12)C(=O)Nc1ncc(Cl)cc1Cl (stereo not given)	-9	1.1	1.1	-6	2
